# Source: PubChem BioAssay AID1851 (National Center for Advancing Translational Sciences (NCATS), 2009)
# Out of some 16,000 compounds screened, about 5,100 (32%) were called active. About 25% were inconclusive and are not listed. The call rests on the fitted dose curve; in most records, active means well fitted curve in the direction sought with a large enough effect; inconclusive means small, poorly fitted or top-dose-only effect, or effect the other way; inactive means no such curve, though single readings can be large or run the other way. This is one part of the list.
# Biological target: Cytochrome P450 3A4 (Homo sapiens) (UniProt P08684)
# Sequence (P08684 whole entry, looked up): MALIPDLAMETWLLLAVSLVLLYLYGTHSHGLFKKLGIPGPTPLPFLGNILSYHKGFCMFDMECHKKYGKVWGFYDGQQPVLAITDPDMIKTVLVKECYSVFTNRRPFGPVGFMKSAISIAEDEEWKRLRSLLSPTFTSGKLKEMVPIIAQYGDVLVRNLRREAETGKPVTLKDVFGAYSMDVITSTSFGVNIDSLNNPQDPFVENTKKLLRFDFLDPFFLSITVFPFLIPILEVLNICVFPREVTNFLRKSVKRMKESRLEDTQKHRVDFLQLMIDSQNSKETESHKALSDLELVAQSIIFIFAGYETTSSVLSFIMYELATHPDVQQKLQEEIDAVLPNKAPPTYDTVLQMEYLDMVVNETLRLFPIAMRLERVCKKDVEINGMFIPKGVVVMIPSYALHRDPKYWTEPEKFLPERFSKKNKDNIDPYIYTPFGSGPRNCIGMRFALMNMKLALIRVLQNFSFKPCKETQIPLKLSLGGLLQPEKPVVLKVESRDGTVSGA
# Test: Cytochrome panel assay with activity outcomes
# Conditions: recombinant CYP, pro-luciferin dealkylation, luminescence, p450-cyp3a4; series mostly up to 57.1 µM; activity, negative = inhibition: at the top concentration
# On the % scale 0 is the no-effect control and ±100 the full control effect.
SMILES,AC50,"activity, negative = inhibition"
O=C(COc1ccc2ccccc2c1)N1CCN(C(=O)c2cccnc2)CC1,8.91 µM (active),
Cc1cc(Cl)nc(NC(=O)CSc2ccc(Cl)cc2)n1,,-7.2% [at 11.4 µM] (inactive)
COc1ccc(-c2ccc3c(n2)CCCN3C[C@H](O)CN2CCCc3nc(C)c(C)cc32)cc1,,-46.4% [at 11.4 µM] (inactive)
O=C(Nc1cc(C(=O)Nc2ccc(S(=O)(=O)O)cc2S(=O)(=O)O)cc(C(=O)Nc2ccc(S(=O)(=O)O)cc2S(=O)(=O)O)c1)Nc1cc(C(=O)Nc2ccc(S(=O)(=O)O)cc2S(=O)(=O)O)cc(C(=O)Nc2ccc(S(=O)(=O)O)cc2S(=O)(=O)O)c1,,-3.85% (inactive)
CCOC(=O)c1cc(-c2ccccc2)sc1NC(=O)c1ccc(OC)cc1,,-2.52% (inactive)
Clc1ccc(-c2nc3ncccn3c2Nc2ccc3c(c2)OCCO3)cc1,4.47 µM (active),
O=C(O)c1ccc(NS(=O)(=O)Cc2ccccc2)cc1,,-11.2% [at 11.4 µM] (inactive)
COC(=O)c1c(C)[nH]c(C)c1C(=O)c1ccccc1Cc1ccccc1,1 µM (active),
COc1ccc(-c2ccc(/C=C3\C(=O)N(c4ccccc4)N=C3c3ccccc3)o2)c([N+](=O)[O-])c1,2 µM (active),
COc1cccc(Nc2ncc3nc(-c4ccc(F)cc4)c(=O)n(CCC#N)c3n2)c1,3.16 µM (active),
CC(=O)OC[C@@H]1O[C@@H](O/N=C2/C[C@@H](O)[C@@H](O)[C@@H]3[C@@H]4C(=O)N(C[C@@H]5CCCO5)C(=O)[C@H]4CC[C@@H]23)[C@H](OC(C)=O)[C@H](OC(C)=O)[C@@H]1OC(C)=O,,-14.3% [at 11.4 µM] (inactive)
CC1(C)S[C@@H]2[C@H](NC(=O)[C@@H](N)c3ccccc3)C(=O)N2[C@H]1C(=O)O[C@H]1OC(=O)c2ccccc21,1.58 µM (active),
Cc1ccccc1Cn1cc(NC(=O)CSc2nc3c(c(C(F)(F)F)n2)CCc2ccccc2-3)cn1,5.01 µM (active),
c1ccc(-c2ccc(N3CC[C@@]4(CCCNC4)C3)cc2)cc1,,-22% (inactive)
COc1ccc2c(C)cc(N3CCOCC3)nc2c1,,-8.84% (inactive)
O=C(O)[C@@H]1[C@@H](C(=O)Nc2ccccc2)[C@@H]2C=C[C@@H]1O2,,-5.39% [at 11.4 µM] (inactive)
COc1ccccc1CNc1ccnc(-c2ccccc2OC)n1,15.8 µM (active),
O=C(N/N=C1/C[C@@H](O)[C@@H](O)[C@@H]2[C@@H]3C(=O)N(Cc4ccccc4)C(=O)[C@H]3CC[C@@H]12)OCc1ccccc1,,-17.8% [at 11.4 µM] (inactive)
O=c1ncn(-c2ccccc2F)c2ncccc12,,14.6% [at 2.29 µM] (inactive)

SMILES,AC50,"activity, negative = inhibition"
O=P(O)(CCc1ccccc1)C(O)c1ccccc1 (stereo unspecified),,2.84% [at 11.4 µM] (inactive)
Cc1nc2cnc(N3CCOCC3)nc2n(C)c1=O,,-3.9% (inactive)
O=c1c(-c2ccccc2)nc2cncnc2n1Cc1ccccc1Cl,,-26.7% (inactive)
N#Cc1ccc(Oc2nc(C(N)=O)cc(-c3ccccc3)n2)cc1,,-2.92% (inactive)
CCCC(=O)Nc1cc(-c2cn3cccnc3n2)ccc1OC,,-20% (inactive)
CN(CC[C@@H](Oc1ccc(-c2ccccc2)cc1)c1ccc(F)cc1)CC(=O)O,,-24.4% (inactive)
N#Cc1ccc(C(c2nnnn2C2CCCC2)N2CCC(Cc3ccccc3)CC2)cc1 (stereo unspecified),4.47 µM (active),
CN1CCCCC1=NCCCn1cnc2c1c(=O)n(C)c(=O)n2C,inactive,
CN(c1ccc(C(=O)NCC2CCCO2)cc1)S(=O)(=O)c1ccccc1 (stereo unspecified),,10.5% (inactive)
O=c1c(Cc2ccccc2)c(O)nc2n1CCS2,,-2.9% [at 2.29 µM] (inactive)
O=C(CN1CCCCC1)Nc1nnc(-c2ccc([N+](=O)[O-])cc2)s1,7.94 µM (active),
CC(=O)Nc1ccc(S(=O)(=O)c2ccc(N)cc2)cc1,,-19.3% [at 11.4 µM] (inactive)
COCCCNC(=O)c1c(NC(=O)c2cccs2)sc2c1CCCC2,15.8 µM (active),
CCC(C)[C@H](NC(=O)Nc1ccc(Oc2ccccc2)cc1)C(=O)O (stereo partly specified),,-4.13% (inactive)
CC1CCN(S(=O)(=O)c2ccc3c(c2)C(=NO)c2cc(S(=O)(=O)N4CCC(C)CC4)ccc2-3)CC1,,-0.656% [at 2.29 µM] (inactive)
CC(C)CO/N=C1/C[C@@H](O)[C@@H](O)[C@@H]2[C@@H]3C(=O)N([C@@H](C)c4ccccc4)C(=O)[C@H]3CC[C@@H]12,,-29.6% [at 11.4 µM] (inactive)
CS(=O)(=O)Nc1cccc(-c2nc(Nc3ccccc3)c3ccccc3n2)c1,10 µM (active),
N#CCCn1c(=O)c(-c2ccc(F)cc2)nc2cnc(Oc3cccc(Cl)c3)nc21,,-20.7% (inactive)
CC1(C)Cc2c(C#N)c(SCc3ccccc3)nc(N3CCOCC3)c2CO1,25.1 µM (active),

SMILES,AC50,"activity, negative = inhibition"
CN(C)C(=O)c1ccc(-c2nc(Nc3ccncc3)c3ccccc3n2)cc1,15.8 µM (active),
COc1ccc(-n2c(=O)c(-c3cccs3)nc3cnc(N4CCNCC4)nc32)cc1,15.8 µM (active),
CC1Cc2ccccc2N1C(=O)Cn1cc([N+](=O)[O-])cn1 (stereo unspecified),,-17.8% (inactive)
CC1CC(OCC(O)CN2CCN(Cc3ccccc3)CC2)CC(C)(C)C1 (stereo unspecified),8.91 µM (active),
NS(=O)(=O)c1ccc(N=Nc2ccc[nH]c2=O)cc1,,-13.7% [at 11.4 µM] (inactive)
Cc1ccc(Nc2ncccc2C(=O)NCc2cccs2)c(C)c1,12.6 µM (active),
O=C(Cc1ccccc1)N/N=C/c1ccccc1OCc1ccc(Cl)cc1,15.8 µM (active),
OCCSCc1cc(Cl)cc(Cl)c1O,,-27.9% [at 11.4 µM] (inactive)
Cc1ccc(OCC(=O)Nc2ccccc2-c2ccccc2)cc1,20 µM (active),
OC[C@@H]1O[C@@H](n2cnc3c(NC4CCCC4)ncnc32)[C@@H](O)[C@H]1O,,-8.48% (inactive)
Cc1ncc([N+](=O)[O-])n1CC(C)O (stereo unspecified),,20.5% (inactive)
Cc1noc(C)c1C(=O)N1CCC[C@@]2(CCN(C(=O)Nc3ccccc3)C2)C1,15.8 µM (active),
O=C1C[C@H](c2ccccc2)[C@@H](c2ccc(Br)cc2)O1,,1.97% [at 11.4 µM] (inactive)
CCNc1ncc2nc(-c3ccc(F)cc3)c(=O)n(CCC#N)c2n1,,-24.5% (inactive)
COc1cc(CNn2nnnc2N)ccc1OCc1c(Cl)cccc1Cl,0.562 µM (active),
COC(=O)C(NC(=O)c1ccc(F)cc1)(Nc1ncc(S(=O)(=O)c2ccc([N+](=O)[O-])cc2)s1)C(F)(F)F (stereo unspecified),5.01 µM (active),
CCS(=O)(=O)N1CCC(C(=O)NCc2cccnc2)CC1,,-2.97% [at 2.29 µM] (inactive)
CNc1nc(C)cc(C)c1S(=O)(=O)c1ccc(Cl)cc1,4.47 µM (active),
